From the supplement of paper PMC8728848
The entries come from a sample that favours the strongest signals as a whole.

What was measured:
Experiment in all cases: glycan array binding signal (z-score within array); higher = stronger binding
Conditions in all cases: glycan notation: IUPAC condensed, linker removed
[1] = target: GalNAc(a1-3)GalNAc(b1-3)Gal(a1-4)Gal(b1-4)Glc
In short: (§1)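 Glycan array data were curated from 3228 arrays in the Consortium for Functional Glycomics database and kept only where the protein sequence was available. Glycan names were converted to IUPAC-condensed notation, and columns mapping to the same glycan were averaged. The binding signal is a within-array Z-score, averaged across arrays of the same protein sequence at different concentrations or buffers and across linkers. Negative Z-scores can be read as non-binding.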

[2] = target: GalNAc(a1-3)GalNAc(b1-3)Gal(a1-4)Gal(b1-4)GlcNAc
In short: as §1

GalNAc(b1-3)GalNAc = target: GalNAc(b1-3)GalNAc
In short: as §1

Glc(b1-4)Glc = target: Glc(b1-4)Glc
In short: as §1

GlcA(b1-6)Gal = target: GlcA(b1-6)Gal
In short: as §1

[3] = target: GlcNAc(a1-3)Gal(b1-4)GlcNAc
In short: as §1

[4] = target: GlcNAc(a1-4)Gal(b1-4)GlcNAc(b1-3)Gal(b1-4)GlcNAc
In short: as §1

[5] = target: GlcNAc(a1-4)Gal(b1-4)GlcNAc(b1-3)Gal(b1-4)GlcNAc(b1-3)Gal(b1-4)GlcNAc
In short: as §1

[6] = target: GlcNAc(a1-6)Gal(b1-4)GlcNAc
In short: as §1

[7] = target: GlcNAc(b1-3)Gal(b1-4)GlcNAc(b1-3)Gal(b1-4)GlcNAc(b1-2)Man(a1-3)[GlcNAc(b1-3)Gal(b1-4)GlcNAc(b1-3)Gal(b1-4)GlcNAc(b1-2)Man(a1-6)]Man(b1-4)GlcNAc(b1-4)[Fuc(a1-6)]GlcNAc
In short: as §1

Kdn(a2-3)Gal(b1-3)GalNAc = target: Kdn(a2-3)Gal(b1-3)GalNAc
In short: as §1

Kdn(a2-3)Gal(b1-4)Glc = target: Kdn(a2-3)Gal(b1-4)Glc
In short: as §1

Kdn(a2-6)Gal(b1-4)GlcNAc = target: Kdn(a2-6)Gal(b1-4)GlcNAc
In short: as §1

Man(a1-2)Man(a1-3)Man = target: Man(a1-2)Man(a1-3)Man
In short: as §1

[8] = target: Neu5Ac(a2-3)Gal(b1-4)GlcNAc6S
In short: as §1

[9] = target: Neu5Ac(a2-3)Gal(b1-4)[Fuc(a1-3)]GlcNAc(b1-3)Gal(b1-4)[Fuc(a1-3)]GlcNAc(b1-3)Gal(b1-4)[Fuc(a1-3)]GlcNAc
In short: as §1

[10] = target: Neu5Ac(a2-6)Gal(b1-4)GlcNAc(b1-2)Man(a1-3)[Man(a1-6)]Man(b1-4)GlcNAc(b1-4)GlcNAc
In short: as §1

[11] = target: Neu5Ac(a2-6)Gal(b1-4)GlcNAc(b1-2)Man(a1-6)Man(b1-4)GlcNAc(b1-4)GlcNAc
In short: as §1

[12] = target: Neu5Ac(a2-6)Gal(b1-4)GlcNAc(b1-2)Man(a1-6)[GlcNAc(b1-2)Man(a1-3)]Man(b1-4)GlcNAc(b1-4)GlcNAc
In short: as §1

[13] = target: Neu5Ac(a2-6)Gal(b1-4)GlcNAc(b1-3)Gal(b1-4)GlcNAc(b1-6)[Gal(b1-3)]GalNAc
In short: as §1

[14] = target: Neu5Ac(a2-6)Gal(b1-4)GlcNAc(b1-3)Gal(b1-4)[Fuc(a1-3)]GlcNAc(b1-3)Gal(b1-4)[Fuc(a1-3)]GlcNAc
In short: as §1

[15] = target: Neu5Ac(a2-6)Gal(b1-4)GlcNAc(b1-3)[Neu5Ac(a2-6)Gal(b1-4)GlcNAc(b1-6)]GalNAc
In short: as §1

[16] = target: Neu5Ac(a2-6)Gal(b1-4)GlcNAc(b1-6)[Gal(b1-3)]GalNAc
In short: as §1

[17] = target: Neu5Ac(a2-6)GalNAc(b1-4)GlcNAc6S
In short: as §1

[18] = target: Neu5Ac(a2-8)Neu5Ac(a2-3)Gal(b1-3)GalNAc(b1-4)[Neu5Ac(a2-8)Neu5Ac(a2-3)]Gal(b1-4)Glc
In short: as §1

Neu5Gc(a2-3)Gal(b1-4)Glc = target: Neu5Gc(a2-3)Gal(b1-4)Glc
In short: as §1

B1: HPAIIITrx (Helix pomatia), Q1KM18 (protein)
chain: MLFVTIISLGLLAIVHGQCALKTIAFSAAIDREQTFDANQVVIYDIVITNHGNAYDNSTGLFTAPVDGMYSFQLNLLTIKEKEGWLELVHNGQLKVSVYAKQDSTYDSSSNSVIIKMKEGDRVNVRAHKKSGLFGRDDELYNTFSGHFLSGL
glycan array binding signal (z-score) [1]: 5.39 | glycan array binding signal (z-score) [2]: 4.56 | glycan array binding signal (z-score) (GalNAc(b1-3)GalNAc): -0.254 | glycan array binding signal (z-score) (Glc(b1-4)Glc): -0.122 | glycan array binding signal (z-score) (GlcA(b1-6)Gal): -0.196 | glycan array binding signal (z-score) [3]: 0.416 | glycan array binding signal (z-score) [4]: 1.69 | glycan array binding signal (z-score) [5]: 2.06 | glycan array binding signal (z-score) [6]: -0.341 | glycan array binding signal (z-score) [7]: -0.228 | glycan array binding signal (z-score) (Kdn(a2-3)Gal(b1-3)GalNAc): -0.152 | glycan array binding signal (z-score) (Kdn(a2-3)Gal(b1-4)Glc): 0.214 | glycan array binding signal (z-score) (Kdn(a2-6)Gal(b1-4)GlcNAc): -0.263 | glycan array binding signal (z-score) (Man(a1-2)Man(a1-3)Man): -0.321 | glycan array binding signal (z-score) [8]: -0.337 | glycan array binding signal (z-score) [9]: 0.089 | glycan array binding signal (z-score) [10]: -0.533 | glycan array binding signal (z-score) [11]: -0.31 | glycan array binding signal (z-score) [12]: -0.492 | glycan array binding signal (z-score) [13]: -0.292 | glycan array binding signal (z-score) [14]: -0.392 | glycan array binding signal (z-score) [15]: -0.408 | glycan array binding signal (z-score) [16]: -0.3 | glycan array binding signal (z-score) [17]: -0.278 | glycan array binding signal (z-score) [18]: -0.38 | glycan array binding signal (z-score) (Neu5Gc(a2-3)Gal(b1-4)Glc): -0.237
